{
  "source": "PubChem BioAssay (Tox21)",
  "note": "Values joined by “and” are separate entries in the source; they are usually repeats but may differ in a detail not shown here. Identical values can stand only once. Records with an inconclusive call do not appear. Where a call stands in place of a potency, no number is given. Active and inactive are the calls of the source. Unless noted, calls follow the shape of the full dose curve.",
  "data": [
    {"tested_on": "not listed separately", "experiment": "qHTS assay to identify small molecule antagonists of the estrogen receptor beta (ER-beta) signaling pathway - cell viability counter screen (AID 1259382; active = well fitted cell-killing curve with a large enough effect in the repeat runs; also: nearly all actives have a fitted effect of over 55% in size; also: potency is read from the fitted curve at half-maximal effect)", "settings": "ER-beta-UAS-bla HEK293T viability, CellTiter-Glo luminescence, 16 h; series mostly up to 92.4 µM", "summary_of_the_method": "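Cytotoxicity was measured in the same wells by CellTiter-Glo luminescence after 30 min at room temperature. Cells were ER-beta-bla HEK293T in charcoal-stripped serum, given compound together with 1 nM E2 and incubated 16 h at 37C.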", "values": [
      {"smiles": "CCN(Cc1cccnc1)C(=O)c1cccc(Cl)c1[C@]1(C)C(=O)N(Cc2ccc(OC)cc2OC)c2ccc(Cl)cc21", "Potency": "inactive"},
      {"smiles": "Clc1ccc(C(Cn2ccnc2)OCc2ccc(Sc3ccccc3)cc2)c(Cl)c1", "note": "(configuration not stated)", "Potency": "inactive"},
      {"smiles": "O=C(N/N=C/c1ccccc1O)c1ccncc1", "Potency": "inactive"},
      {"smiles": "CCCCN1CCCC[C@H]1C(=O)Nc1c(C)cccc1C", "Potency": "inactive"},
      {"smiles": "O=S1(=O)CC(Cl)(Cl)C(Cl)(Cl)C1", "Potency": "9.69 µM (active)"},
      {"smiles": "CC(C)CCCCCCCCCCCCCCC(=O)O", "Potency": "inactive"},
      {"smiles": "NC(=O)NS(=O)(=O)c1ccc(N)cc1", "Potency": "inactive"},
      {"smiles": "C[n+]1ccn(Cc2ccccc2)c1", "Potency": "inactive"},
      {"smiles": "OCCN1CCN(CC/C=C2/c3ccccc3Sc3ccc(C(F)(F)F)cc32)CC1", "Potency": "26.6 µM (active)"},
      {"smiles": "Cc1onc(-c2ccccc2Cl)c1C(=O)N[C@@H]1C(=O)N2[C@@H]1SC(C)(C)[C@@H]2C(=O)O", "Potency": "inactive"},
      {"smiles": "CCCC(C)c1ccccc1O", "note": "(configuration not stated)", "Potency": "inactive"},
      {"smiles": "CCCCCCCC(=O)[O-].CCCCCCCC(=O)[O-].[Zn+2]", "Potency": "inactive"},
      {"smiles": "CCc1cc(SCc2sc(-c3ccc(C(F)(F)F)cc3)nc2CN2CCN(c3ccc(OC)cc3)CC2)ccc1OCC(=O)O", "Potency": "4.33 µM (active)"},
      {"smiles": "Cc1cccc(N(C)C(=S)Oc2ccc3c(c2)C2CCC3C2)c1", "note": "(configuration not stated)", "Potency": "inactive"},
      {"smiles": "Cc1cc(N)c(S(=O)(=O)O)cc1Cl", "Potency": "inactive"},
      {"smiles": "C1CCCC1", "Potency": "inactive"},
      {"smiles": "C[C@@H](NCCCc1cccc(C(F)(F)F)c1)c1cccc2ccccc12", "Potency": "18.8 µM (active)"},
      {"smiles": "Clc1ccc2nsnc2c1NC1=NCCN1", "Potency": "inactive"},
      {"smiles": "CCC1OCC(COc2ccc(Oc3ccccc3)cc2)O1", "note": "(configuration not stated)", "Potency": "inactive"},
      {"smiles": "N#CC1(c2ccc(F)cc2)CCC(=O)CC1", "Potency": "inactive"},
      {"smiles": "CC(C)(C)CC(C)(C)c1ccc(OCCOCC[N+](C)(C)Cc2ccccc2)cc1", "Potency": "27.3 µM (active) and 15 µM (active)"},
      {"smiles": "COc1cc(-c2nc(NC(=O)c3cc4cc(C)cc(C)c4n3CC(=O)O)sc2CCC2CCCCC2)c(OC)cc1Cl", "Potency": "39.7 µM (active)"}
    ]},
    {"molecular_target": "Estrogen receptor (Homo sapiens) (UniProt P03372)", "sequence (P03372 whole entry, looked up)": "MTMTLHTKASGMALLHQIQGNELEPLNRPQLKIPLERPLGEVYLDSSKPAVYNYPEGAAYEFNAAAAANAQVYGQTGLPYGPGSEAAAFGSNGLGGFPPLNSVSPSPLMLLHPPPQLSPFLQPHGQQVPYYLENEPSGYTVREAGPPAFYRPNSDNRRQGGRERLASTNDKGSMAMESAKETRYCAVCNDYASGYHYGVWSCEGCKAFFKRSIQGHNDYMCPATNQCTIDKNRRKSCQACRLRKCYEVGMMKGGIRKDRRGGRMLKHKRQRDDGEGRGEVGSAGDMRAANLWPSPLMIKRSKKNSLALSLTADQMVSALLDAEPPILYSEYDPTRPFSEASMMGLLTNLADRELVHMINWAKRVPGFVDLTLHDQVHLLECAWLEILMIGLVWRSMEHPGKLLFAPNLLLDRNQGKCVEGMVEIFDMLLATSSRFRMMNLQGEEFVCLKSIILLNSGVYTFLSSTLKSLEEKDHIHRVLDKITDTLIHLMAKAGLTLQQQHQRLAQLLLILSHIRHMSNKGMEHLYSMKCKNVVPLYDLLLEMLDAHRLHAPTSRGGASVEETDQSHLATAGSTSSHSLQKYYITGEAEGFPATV", "experiment": "qHTS assay to identify small molecule agonists of the estrogen receptor alpha (ER-alpha) signaling pathway in the presence of an antagonist (AID 1259383); also: top concentration of the series differs between compounds; nearly all actives have a fitted effect of over 15% in size", "settings": "VM7Luc4E2 cells, ERE-luciferase, +ICI-182,780, 22 h; series mostly up to 92.4 µM", "summary_of_the_method": "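Agonist-mode confirmation run in the presence of 10.0nM (final) ICI-182,780 antagonist. The reporter was ERE-driven luciferase in VM7Luc4E2 cells, grown in charcoal-stripped serum. Cells were exposed to 15-concentration compound series for 22hr, then ONE-Glo luminescence was read.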", "values": [
      {"smiles": "Clc1ccc(C(Cn2ccnc2)OCc2ccc(Sc3ccccc3)cc2)c(Cl)c1", "note": "(configuration not stated)", "Potency": "inactive"},
      {"smiles": "O=C(N/N=C/c1ccccc1O)c1ccncc1", "Potency": "inactive"},
      {"smiles": "CCCCN1CCCC[C@H]1C(=O)Nc1c(C)cccc1C", "Potency": "inactive"},
      {"smiles": "O=S1(=O)CC(Cl)(Cl)C(Cl)(Cl)C1", "Potency": "inactive"},
      {"smiles": "NC(=O)NS(=O)(=O)c1ccc(N)cc1", "Potency": "inactive"},
      {"smiles": "Cc1onc(-c2ccccc2Cl)c1C(=O)N[C@@H]1C(=O)N2[C@@H]1SC(C)(C)[C@@H]2C(=O)O", "Potency": "inactive"},
      {"smiles": "CCCC(C)c1ccccc1O", "note": "(configuration not stated)", "Potency": "inactive"},
      {"smiles": "O=C(c1ccc(F)cc1)C1CCN(CCn2c(=O)[nH]c3ccccc3c2=O)CC1", "Potency": "inactive"},
      {"smiles": "CCC(CN)=C(c1ccccc1)c1ccccc1", "Potency": "inactive"},
      {"smiles": "CCCCCCCC(=O)[O-].CCCCCCCC(=O)[O-].[Zn+2]", "Potency": "inactive"},
      {"smiles": "Cc1ccc(-n2nc(C(C)(C)C)cc2NC(=O)Nc2ccc(OCCN3CCOCC3)c3ccccc23)cc1", "Potency": "inactive"},
      {"smiles": "Cc1cccc(N(C)C(=S)Oc2ccc3c(c2)C2CCC3C2)c1", "note": "(configuration not stated)", "Potency": "inactive"},
      {"smiles": "COCCCC/C(=N\\OCCN)c1ccc(C(F)(F)F)cc1", "Potency": "inactive"},
      {"smiles": "C[C@@H](NCCCc1cccc(C(F)(F)F)c1)c1cccc2ccccc12", "Potency": "inactive"},
      {"smiles": "NNc1nc(-c2ccc(N)cc2)cs1", "Potency": "inactive"},
      {"smiles": "Clc1ccc2nsnc2c1NC1=NCCN1", "Potency": "inactive"},
      {"smiles": "N#CC1(c2ccc(F)cc2)CCC(=O)CC1", "Potency": "inactive"}
    ]},
    {"tested_on": "not listed separately", "experiment": "qHTS assay to identify small molecule agonists or antagonists of the thyroid stimulating hormone receptor (TSHR) signaling pathway - wild type cell line counter screen (AID 1259384)", "settings": "HEK293 wild type, cAMP HTRF counter-screen, hits give high values; series mostly up to 92.4 µM", "summary_of_the_method": "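Counter screen in untransfected Hek293: compounds (15-point titration, triplicate) plus phosphodiesterase inhibitor Ro20-1724 added after 18 h plating; 30 min RT. Intracellular cAMP via competitive d2/cryptate immunoassay, 1 h incubation.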", "values": [
      {"smiles": "CCN(Cc1cccnc1)C(=O)c1cccc(Cl)c1[C@]1(C)C(=O)N(Cc2ccc(OC)cc2OC)c2ccc(Cl)cc21", "outcome": "inactive"},
      {"smiles": "Clc1ccc(C(Cn2ccnc2)OCc2ccc(Sc3ccccc3)cc2)c(Cl)c1", "note": "(configuration not stated)", "outcome": "inactive"},
      {"smiles": "O=C(N/N=C/c1ccccc1O)c1ccncc1", "outcome": "inactive"},
      {"smiles": "CCCCN1CCCC[C@H]1C(=O)Nc1c(C)cccc1C", "outcome": "inactive"},
      {"smiles": "O=S1(=O)CC(Cl)(Cl)C(Cl)(Cl)C1", "outcome": "inactive"},
      {"smiles": "Cn1cc(C(=O)[C@@H]2CCc3nc[nH]c3C2)c2ccccc21", "outcome": "inactive"},
      {"smiles": "Cc1[nH]cnc1C[C@H]1CCc2c(C)c3ccccc3n2C1=O", "outcome": "inactive"},
      {"smiles": "NC(=O)NS(=O)(=O)c1ccc(N)cc1", "outcome": "inactive"},
      {"smiles": "C[n+]1ccn(Cc2ccccc2)c1", "outcome": "inactive"},
      {"smiles": "OCCN1CCN(CC/C=C2/c3ccccc3Sc3ccc(C(F)(F)F)cc32)CC1", "outcome": "inactive"},
      {"smiles": "Cc1onc(-c2ccccc2Cl)c1C(=O)N[C@@H]1C(=O)N2[C@@H]1SC(C)(C)[C@@H]2C(=O)O", "outcome": "inactive"},
      {"smiles": "CCCC(C)c1ccccc1O", "note": "(configuration not stated)", "outcome": "inactive"},
      {"smiles": "OCCCCCCCCCCCCBr", "outcome": "inactive"},
      {"smiles": "C/C(=C(/OCCOc1ccc(Cl)cc1)c1ccc(Cl)cc1Cl)n1ccnc1", "outcome": "inactive"},
      {"smiles": "O=C(c1ccc(F)cc1)C1CCN(CCn2c(=O)[nH]c3ccccc3c2=O)CC1", "outcome": "inactive"},
      {"smiles": "CCC(CN)=C(c1ccccc1)c1ccccc1", "outcome": "inactive"},
      {"smiles": "CCOC(=O)O[C@]1(C(=O)OCCl)CC[C@H]2[C@@H]3CCC4=CC(=O)C=C[C@]4(C)[C@H]3[C@@H](O)C[C@@]21C", "outcome": "inactive"},
      {"smiles": "CCc1cc(SCc2sc(-c3ccc(C(F)(F)F)cc3)nc2CN2CCN(c3ccc(OC)cc3)CC2)ccc1OCC(=O)O", "outcome": "inactive"},
      {"smiles": "Cc1ccc(-n2nc(C(C)(C)C)cc2NC(=O)Nc2ccc(OCCN3CCOCC3)c3ccccc23)cc1", "outcome": "inactive"},
      {"smiles": "CC(C)OC(=O)c1cc2c(OCC(O)CNC(C)(C)C)cccc2[nH]1", "note": "(configuration not stated)", "outcome": "inactive"},
      {"smiles": "Cc1cccc(N(C)C(=S)Oc2ccc3c(c2)C2CCC3C2)c1", "note": "(configuration not stated)", "outcome": "inactive"},
      {"smiles": "Cc1cc(N)c(S(=O)(=O)O)cc1Cl", "outcome": "inactive"},
      {"smiles": "COCCCC/C(=N\\OCCN)c1ccc(C(F)(F)F)cc1", "outcome": "inactive"},
      {"smiles": "C1CCCC1", "outcome": "inactive"},
      {"smiles": "C[C@@H](NCCCc1cccc(C(F)(F)F)c1)c1cccc2ccccc12", "outcome": "inactive"},
      {"smiles": "O=c1cccccc1O", "outcome": "inactive"},
      {"smiles": "NNc1nc(-c2ccc(N)cc2)cs1", "outcome": "inactive"},
      {"smiles": "CCCCN(CCCC)C(=O)N(CCCC)CCCC", "outcome": "inactive"},
      {"smiles": "Clc1ccc2nsnc2c1NC1=NCCN1", "outcome": "inactive"},
      {"smiles": "CCC1OCC(COc2ccc(Oc3ccccc3)cc2)O1", "note": "(configuration not stated)", "outcome": "inactive"},
      {"smiles": "N#CC1(c2ccc(F)cc2)CCC(=O)CC1", "outcome": "inactive"},
      {"smiles": "CC(C)(C)CC(C)(C)c1ccc(OCCOCC[N+](C)(C)Cc2ccccc2)cc1", "outcome": "inactive"},
      {"smiles": "COc1cc(-c2nc(NC(=O)c3cc4cc(C)cc(C)c4n3CC(=O)O)sc2CCC2CCCCC2)c(OC)cc1Cl", "outcome": "inactive"}
    ]}
  ]
}
